ROCK2 inh = blocks human Rho kinase 2 activity; purified ROCK2, Kinase-Glo ATP depletion luminescence; O75116; inhibition, % at 6 µM; hit rate 0.35% among 60,000; AID 604;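 active = inhibition above the screen-wide mean inhibition plus 3 SD, cut at about 18% in these data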
SK-BR-3 tox 24h = SK-BR-3 proliferation inhibitors; SK-BR-3 viability, CellTiter-Glo ATP luminescence, 24 h; hits give low values; viability, % at 10 µM; hit rate 0.47% among 41,000; AID 847;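 active = viability at or below the median of all test compounds minus 3 SD, in both replicates if run twice, cut at about 45% in these data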
Cdc25B inh = inhibitors of human Cdc25B phosphatase | hit rate 0.1% among 65,000 | recombinant Cdc25B, OMFP fluorescence Ex485/Em525 | inhibition, %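 (compounds tested at 10 µM final in the well)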; in the data active = inhibition above about 50%
PKA inh = inhibitors of human protein kinase A | PKA Kemptide phosphorylation, Kinase-Glo ATP luminescence | P17612 | inhibition, % at 6 µM | hit rate 0.1% among 65,000;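 active = inhibition above the screen-wide mean inhibition plus 3 SD, cut at about 21% in these data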
MKP-1 inh = inhibitors of human MKP-1 phosphatase | recombinant MKP-1, OMFP hydrolysis fluorescence | inhibition, %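 (compounds tested at a single concentration somewhere between 10 and 100 µM)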 | hit rate 0.15% among 65,000 | AID 374;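 active = inhibition above about 50%, limit read from the data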
WNV NS2B-NS3 inh = inhibitors of West Nile virus NS2B-NS3 protease; z-score (no concentration beside the values); P06935; hit rate 0.18% among 65,000; WNV NS2B-NS3 protease, fluorogenic substrate Ex360/Em465; hits give low values; in the data active = z-score below about -3
Large screens that a line does not name were inactive. Only some compounds are listed: those with a hit (about 0.95% of all), similar ones and a draw of the others.

O=C(c1ccc2c(=O)n(C3CCCC3)c(=S)[nH]c2c1)N1CCN(C2CCCCC2)CC1	MKP-1 inh 52 (no result: SK-BR-3 tox 24h)
CCOC(=O)C1CCN(S(=O)(=O)c2ccc(C(=O)OC)cc2)CC1	WNV NS2B-NS3 inh -5.54
Nc1nnnn1/N=C/c1ccccc1OCc1ccccc1	none (no result: SK-BR-3 tox 24h)
Cc1cc(-c2cc(N)n(-c3ccccc3)n2)c(C)n1C1CCCC1	SK-BR-3 tox 24h 43
O=c1cc(N2CCC(Cc3ccccc3)CC2)[nH]c(=O)n1C1CCCCC1	none
Cn1c(=O)c2cc(S(=O)(=O)NCCC(=O)NCCC3=CCCCC3)ccc2n(C)c1=O	MKP-1 inh 57 (no result: SK-BR-3 tox 24h)
Cn1nnc2cc(C(=O)NCc3ccc4c(c3)OCO4)ccc21	none
C=C(C)CSc1nc2c(c(=O)[nH]c(=O)n2C)n1CCC(C)C	none (no result: SK-BR-3 tox 24h)
COc1ccc(C2=Nn3c(nnc3-c3ccc(OC)cc3)SC2)cc1	WNV NS2B-NS3 inh -9.62
Cc1ccccc1S(=O)(=O)Cc1ccc(C(=O)NCCCOC(C)C)o1	WNV NS2B-NS3 inh -5.6 (no result: SK-BR-3 tox 24h)
O=C(c1cnn2c(C(F)(F)F)cc(-c3ccco3)nc12)N1CCc2ccccc2C1	none
Cc1cc(NC(=O)c2sccc2C)n(-c2cccc(Cl)c2)n1	none
Cc1onc(-c2ccccc2)c1C(=O)N1CCN(C/C=C/c2ccccc2)CC1	ROCK2 inh 21.7 (no result: SK-BR-3 tox 24h)
O=C(CN1CCOc2ccccc21)N1CCN(c2cccc(Cl)c2)CC1	none (no result: SK-BR-3 tox 24h)
COc1cc2[nH]c(=O)n(CCC(=O)N3CCN(c4cc(Cl)ccc4C)CC3)c(=O)c2cc1OC	SK-BR-3 tox 24h 8.5 (no result: ROCK2 inh, Cdc25B inh, MKP-1 inh, WNV NS2B-NS3 inh)
O=C(OCC(=O)N1CCc2ccccc21)c1cccnc1	SK-BR-3 tox 24h 41
CCOc1nc(OCC)nc(N2CCC(C)CC2)n1	none (no result: SK-BR-3 tox 24h)
COc1ccc(OC)c(S(=O)(=O)NCCc2ccccc2)c1	none
O=C1NCCCc2c1oc1cc(Br)c(O)c(Br)c21	none
CCC1CCCCN1c1nc(-c2ccncc2)nc2ccccc12 (centres undefined)	PKA inh 62
Cc1cc(C(=O)CSc2nnc(-c3cccs3)o2)c(C)n1-c1ccccc1	none (no result: SK-BR-3 tox 24h)
Cn1c(=O)cc(SCC(=O)N2CCN(Cc3ccc4c(c3)OCO4)CC2)c2ccccc21	none
CN(C)CC1(c2ccccc2)CCCC1	SK-BR-3 tox 24h 24.9
Cc1ncoc1C(=O)Nc1cccc(Cl)c1	none (no result: SK-BR-3 tox 24h)
CCOC(=O)CNC(=O)C(Cc1ccccc1)NS(=O)(=O)c1cccs1 (centres undefined)	WNV NS2B-NS3 inh -3.4 (no result: ROCK2 inh)
CCN(CC(=O)Nc1ccccc1OC)C(=O)C1CC2C=CC1C2 (centres undefined)	WNV NS2B-NS3 inh -7.5 (no result: SK-BR-3 tox 24h)
COc1cc(NS(=O)(=O)c2ccc(C)cc2)c2ncccc2c1	none
c1cc2c(cc1Nc1nc(-c3ccc4c(c3)OCO4)cs1)OCCO2	ROCK2 inh 24.1 (no result: SK-BR-3 tox 24h)
CCOC(=O)N1CCN(C2=CC(=O)OC23CCCCC3)CC1	WNV NS2B-NS3 inh -5.2
CC(C(=O)NCc1ccc2c(c1)OCO2)N1c2cccc3cccc(c23)S1(=O)=O (centres undefined)	none (no result: SK-BR-3 tox 24h)
CCn1c2ccccc2c2nnc(SCc3cc(=O)n4ccsc4n3)nc21	none (no result: ROCK2 inh)
COc1ccc(C(=O)c2no[n+]([O-])c2C(=O)c2ccc(OC)cc2)cc1	MKP-1 inh inconclusive
COC(=O)c1cc2c(C)nn(-c3ccccc3)c2s1	none
Cc1[nH]nc2c1C(c1ccc(-c3ccccc3C#N)o1)C(C#N)=C(N)O2 (centres undefined)	ROCK2 inh 40
c1cncc(-c2nnc(-c3cccnc3)nn2)c1	SK-BR-3 tox 24h 35.3
CCOC(=O)c1c(NC(=O)CSc2nc3c(c(=O)n(C)c(=O)n3C)n2CC)sc(C)c1C	SK-BR-3 tox 24h 43.9
COc1ccccc1C(=O)N1CCN(C(=O)c2ccncc2)CC1	none (no result: SK-BR-3 tox 24h)
C/C(CC1(O)C(=O)N(Cc2ccccc2)c2ccccc21)=N\O (centres undefined)	WNV NS2B-NS3 inh -6.4
O=C(OCC(=O)N1CCc2ccccc21)c1ccccc1	none (no result: SK-BR-3 tox 24h)
CS(=O)(=O)c1nc(-c2ccccc2)cc(C(F)(F)F)n1	SK-BR-3 tox 24h 28.0 (no result: ROCK2 inh)
Cc1cc(C)nc(SCc2nnc(SCC(=O)Nc3cc(C(F)(F)F)ccc3Cl)o2)n1	none
CCc1nnc(NC(=O)c2ccc(S(=O)(=O)N(CCOC)CCOC)cc2)o1	SK-BR-3 tox 24h 35
O=S(=O)(Nc1cccnc1)c1ccc(Cl)c(C(F)(F)F)c1	none
CSc1nsc(SC)c1C(=O)N1CCN(S(=O)(=O)c2ccc(C)cc2)C1C (centres undefined)	SK-BR-3 tox 24h 44.0
O=C(c1ccco1)N1CCN(CC(O)Cn2c3ccccc3c3ccccc32)CC1 (centres undefined)	none (no result: ROCK2 inh, SK-BR-3 tox 24h)
CCSc1cnc(-c2ccccc2)n1CC	none (no result: ROCK2 inh)
CCOC(=O)N1CCN(CCC(=O)Nc2ccc(OC(F)(F)F)cc2)CC1	SK-BR-3 tox 24h 37
Cc1cc(-n2[nH]c(C)c(C)c2=O)nc(-c2ccccc2O)n1	SK-BR-3 tox 24h 39
COc1cc(NCCCC(C)N)c2ncccc2c1 (centres undefined)	SK-BR-3 tox 24h 23
Cc1cc(C)n(S(=O)(=O)c2cccc(Cl)c2Cl)n1	none
O=C(Nn1c(=S)[nH]c2ccccc2c1=O)c1ccncc1	ROCK2 inh 20
COc1cccc2cc(-c3csc(CCn4nc(C)cc4C)n3)c(=O)oc12	WNV NS2B-NS3 inh -4.6 (no result: SK-BR-3 tox 24h)
CCCC(=O)Nc1ccc(NC(=O)C23CC4CC(CC(C4)C2)C3)cn1	WNV NS2B-NS3 inh -4.83
COc1ccc(OC)c(C(=O)c2coc3ccc(O)cc23)c1	none (no result: SK-BR-3 tox 24h)
Cc1cnn(-c2ccc3nnc(-c4ccc(Br)cc4)n3n2)c1	none
Clc1ccc(OCCN2CCN(c3ncnc4sccc34)CC2)cc1	PKA inh 36.1 (no result: SK-BR-3 tox 24h)
C=CCN=C(NC#N)SCc1ccccc1Cl	none
Nc1c(N2CCOCC2)cc(Cl)c2nonc12	none
CN(C)CCCN1c2ccccc2Sc2ccc(C(F)(F)F)cc21	none
COC(=O)c1ccc(-c2sc3nc(N4CCOCC4)c4c(c3c2N)CC(C)(C)OC4)o1	SK-BR-3 tox 24h 34
O=C(c1ccco1)N1CCN(c2cc(=O)n(C3CCCCC3)c(=O)[nH]2)CC1	Cdc25B inh 64.8
C=CCOC(=O)C1=C(C)Nc2nc3ccccc3n2C1c1ccncc1 (centres undefined)	WNV NS2B-NS3 inh -3.1
CCn1c(SCC(=O)Nc2ccccc2C(=O)OC)nc2c1c(=O)n(C)c(=O)n2C	none
[O-]/[N+](=C\c1ccncc1)c1ccc(Br)cc1	MKP-1 inh 57 (no result: ROCK2 inh, PKA inh)
Cc1ccc(Cl)cc1NC(=O)c1ocnc1C	WNV NS2B-NS3 inh -3.4 (no result: ROCK2 inh, SK-BR-3 tox 24h)
O=C(c1cccs1)N1CCOCC1	none
CN1C(=O)C(C(=O)NC(C)(C)C)C2c3ccccc3OC13CCCCC23 (centres undefined)	none
O=C(Cc1ccccc1)N1CCCC(c2nc(-c3cccs3)no2)C1 (centres undefined)	SK-BR-3 tox 24h 41
COC(=O)c1sc(Nc2ccccc2)nc1C	none
CC(=O)c1cc(C#N)c(SCc2ccncc2)nc1C	ROCK2 inh 28.4
Cc1nn(C(C)C(=O)O)c(=O)c2c1sc1ccccc12 (centres undefined)	none (no result: SK-BR-3 tox 24h)
